# Bioassay records: PubChem, National Center for Advancing Translational Sciences (NCATS)
# FEN1 inhibitor: blocks human flap endonuclease 1; P39748; Recombinant FEN1 flap cleavage, fluorescence, 15 min; Potency, µM (series often up to 114 µM), for the others: at the top dose activity change, negative = inhibition, usual class: inhibitors; 390,000 compounds, 0.35% hits; note: % is set by controls: 0 for no effect and ±100 for the full control effect; nearly all actives have a fitted effect of over 65% in size
#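 With each library titrated from low to high concentration, compounds met 10 nM FEN1 for 15 min at room temperature before 50 nM substrate was added; readings at 0 and 15 min fed four-parameter Hill curve fits.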
# POLH inh: inhibitors of human DNA polymerase eta; Q9Y253; recombinant Pol eta, fluorescent DNA replication assay; Potency, µM (series often up to 114 µM), without a hit: at the highest dose activity change, negative = inhibition, hits mostly inhibitors; 390,000 compounds, 1.2% hits; AID 588591; note: % is set by controls: 0 for no effect and ±100 for the full control effect
#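 Fluorescent replication assay: 50 nM final substrate added after a 15 min room-temperature compound preincubation with 10 nM enzyme. Signal taken at 0 min and again at 10 min.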
# POLK inh: DNA polymerase kappa (human) inhibition | 400,000 compounds, 0.53% hits | AID 588579 | Potency, µM (series often up to 107 µM), inactives show at the highest dose activity, negative = inhibition, hits mostly inhibitors | purified Pol kappa, fluorescent DNA synthesis assay, 10 min; note: % is set by controls: 0 for no effect and ±100 for the full control effect
# Target sequence (Q9UBT6 whole entry, looked up): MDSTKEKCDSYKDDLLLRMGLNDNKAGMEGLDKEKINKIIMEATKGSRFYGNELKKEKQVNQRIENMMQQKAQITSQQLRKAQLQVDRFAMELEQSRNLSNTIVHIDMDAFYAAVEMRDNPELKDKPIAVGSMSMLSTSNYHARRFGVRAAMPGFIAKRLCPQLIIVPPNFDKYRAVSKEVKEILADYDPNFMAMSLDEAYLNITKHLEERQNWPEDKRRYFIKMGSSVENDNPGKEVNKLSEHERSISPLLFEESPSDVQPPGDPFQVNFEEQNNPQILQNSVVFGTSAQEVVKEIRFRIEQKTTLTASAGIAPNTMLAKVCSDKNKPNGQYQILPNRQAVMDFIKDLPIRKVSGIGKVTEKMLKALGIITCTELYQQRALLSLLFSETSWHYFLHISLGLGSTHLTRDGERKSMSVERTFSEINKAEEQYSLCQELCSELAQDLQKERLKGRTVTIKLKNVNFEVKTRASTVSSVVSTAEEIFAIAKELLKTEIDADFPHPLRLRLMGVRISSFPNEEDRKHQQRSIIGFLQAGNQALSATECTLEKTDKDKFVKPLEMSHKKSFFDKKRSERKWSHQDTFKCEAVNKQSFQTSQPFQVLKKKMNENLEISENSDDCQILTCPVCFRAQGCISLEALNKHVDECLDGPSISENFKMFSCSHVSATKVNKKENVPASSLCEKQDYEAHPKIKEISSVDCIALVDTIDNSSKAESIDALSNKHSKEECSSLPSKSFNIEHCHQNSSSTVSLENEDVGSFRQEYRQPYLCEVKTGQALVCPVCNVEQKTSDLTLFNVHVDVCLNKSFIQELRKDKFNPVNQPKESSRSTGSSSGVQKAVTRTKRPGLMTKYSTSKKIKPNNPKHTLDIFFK
#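 10 nM Pol kappa was preincubated with compounds for 15 min at room temperature. Reaction started with 50 nM (final) substrate. Fluorescence read kinetically at 0 and 10 min.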
# WRN inhibitor: WRN helicase (human) inhibition. AID 651768. WRN helicase unwinding, fluorescent forked duplex, kinetic. Potency, µM (highest dose often 114 µM), inactives show top-dose activity change, negative = inhibition, actives largely listed as inhibitors. 360,000 compounds, 0.46% hits; note: % is set by controls: 0 for no effect and ±100 for the full control effect; nearly all actives have a fitted effect of over 55% in size
#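 Fluorescence dequenching readout, ex 525 nm/em 598 nm, kinetic mode: forked duplex DNA (100 nM final) with adjacent fluorophore and quencher unwound by WRN (20 nM final) with 2 mM ATP. Compound preincubation 15 min, room temperature.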
# Pol iota inh: blocks human DNA polymerase iota activity. AID 588590. Potency, µM (series often up to 115 µM), without a hit: top-dose activity, negative = inhibition, hits mostly inhibitors. Pol iota fluorescent replication assay, 10 min. 390,000 compounds, 1% hits
#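 Pol iota at 10 nM preincubated 15 min with compounds at room temperature; reaction started with fluorescent substrate, 50 nM final. Fluorescence read kinetically at 0 and 10 min; buffer-only wells as negative control.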
# POLB inh: blocks human DNA polymerase beta activity | P06746 | Pol beta primer extension/strand displacement, fluorescence kinetic | Potency, µM (series often up to 114 µM), for the others: top-dose activity change, negative = inhibition, usual class: inhibitors | 340,000 compounds, 1.3% hits; note: % is set by controls: 0 for no effect and ±100 for the full control effect
#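 Human Pol beta at 10 nM; strand-displacement substrate 50 nM final. Compound exposure 15 min at room temperature before start, reaction 10 min at room temperature.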
# The depositor's hits bear a star; ? = inconclusive; . = no result shown; [ ] = remark or other dose. Most compounds without a hit are left out; they make up all but 2.4% or so of the library. Calls come from the whole dose curve; as a rule, active = well fitted curve in the direction sought with a large enough effect; inconclusive = small, poorly fitted or top-dose-only effect, or another doubt; inactive = no such curve, though single readings can be large; an effect the other way counts as inactive or inconclusive. Potency is the fitted concentration of half-maximal effect.
SMILES,FEN1 inhibitor,POLH inh,POLK inh,WRN inhibitor,Pol iota inh,POLB inh
COc1ccc2c(CC(=O)NCc3ccc4c(c3)OCO4)coc2c1,1.5%,50.1µM*,?,?,?,17.8µM*
CCN(CC)S(=O)(=O)c1ccc2nc(NC(=O)c3cccnc3)sc2c1,-9.0%,-2.5%,-7.7%[60.1 µM],.,-1.2%,33.7%
O=C(Cn1ncc(Cl)c(Cl)c1=O)N1CCN(Cc2ccccc2)CC1,20.1%,?,0.0%,-10.4%,35.5µM*,28.2µM*
CCCCC/C=C\C\C=C/C=C/C=C/[C@@H](SC[C@H](N)C(=O)O)[C@@H](O)CCCC(=O)O,.,.,-0.1%[19.4 µM],.,.,.
CCC1Nc2ncnc(N3CCOCC3)c2N(Cc2ccccc2)C1=O (stereo unspecified),-5.7%,0.1%,-2.2%,-1.8%,0.7%,.
Cc1ccc2c(c1)-c1c(cnc3cc(-c4ccc(Cl)cc4)nn13)CO2,-29.2%,-7.9%,0.0%,.,?,1.0%
CCN(CC)c1ccccc1/C=C/[n+]1ccc(CCCCI)c2ccccc21,?,.,50.1µM*,.,?,.
CCc1ccc([C@@H]2CC=C(C(=O)O)[C@H](c3ccc(C(C)(C)C)cc3)N2S(=O)(=O)c2ccc(C)cc2)cc1,?,31.6µM*,-29.8%,?,25.7%,.
O=C(CSc1ncnc2ccccc12)NCc1ccco1,2.6%,?,-7.4%,-28.2%,?,25.1µM*
CCn1c(=S)[nH]c2c(=O)n(C)c(=O)n(C)c21,1.9%,-1.6%,-7.5%,50.1µM*,?,.
CCOC(=O)C1=C(Cc2ccc(Cl)cc2)C(=O)c2ccccc2C1=O,?,-28.4%,7.8%,35.5µM*,14.1µM*,9.7%
O=C(CS(=O)(=O)c1nc(-c2ccc(Cl)cc2)cn1-c1ccccc1)Nc1cccc(Cl)c1,-0.6%,-15.3%,-17.1%,.,?,3.6%
COc1ccc(NC(=O)Cn2nnc(C(=O)NCc3ccccc3)c2N)c(OC)c1,10.7%,10.0%,2.4%[60.1 µM],6.9%,?,?
CC(C)(C)CC(C)(C)N=C1Nc2ccc([N+](=O)[O-])cc2N[C@]12C[C@H]1CCCC(=O)N3CC[C@@H](C2)[C@@H]13,2.6%,.,5.0%,.,24.2%,.
Cc1ccc(/C=C2/CNC/C(=C\c3ccc(C)cc3)C2=O)cc1,.,.,4.6%[60.1 µM],.,.,.
CCOc1ccc(NC(=O)NNC(=O)c2ccc(CC)s2)cc1,-13.5%,-7.8%,-17.2%,-0.5%[11.6 µM],?,79.4µM*
COc1ccc(-c2noc(-c3ccc(NC4CCCCC4)c([N+](=O)[O-])c3)n2)cc1OC,16.0%,-17.4%,2.3%,.,18.4%,7.5%
CCC(C)NC(=O)c1cccc(OCc2c(C)noc2C)c1 (stereo unspecified),-2.7%,9.4%,0.0%,-31.6%[57.1 µM],14.7%,-0.8%
CNC(=S)N/N=C/c1ccc(-c2ccc(Cl)c([N+](=O)[O-])c2)o1,-5.6%,0.2%,-5.7%,?,14.0%,8.91µM*
CCCC(NC(=O)Cc1c(C)c2cc3c(C)c(C)oc3c(C)c2oc1=O)C(=O)N[C@@H](Cc1ccccc1)C(=O)O (stereo partly specified),-2.9%,?,?,-15.7%,?,28.2µM*
O=c1ccc2cc(S(=O)(=O)NCc3ccc(Cl)cc3)ccc2[nH]1,8.9%,2.6%,?,.,?,11.2µM*
COc1cc(C(=O)/C=C/Nc2ccc(NC(C)=O)cc2)cc(OC)c1OC,0.4%,-20.8%,-12.8%,-26.2%,-9.9%,70.8µM*
O=c1oc2ccc(F)cc2c2c1C1O[C@](c3ccsc3)(Cc3c1ccc1ccccc31)O2,.,.,.,.,.,10µM*
COc1ccccc1OCC(=O)NCCS(=O)(=O)N1CCN(c2ccccc2OC)CC1,-1.8%,-4.5%,-10.7%[60.1 µM],.,0.5%,14.6%
CCCCOc1ccc(C(=O)N2CCN(CCc3ccccn3)CC2)cc1,18.9%,-8.6%,-14.7%,.,1.0%,-15.4%
CC(C)(C)C(=O)NCCc1nc2ccccc2n1CCCCOc1ccccc1,-15.2%,-17.4%,-22.3%,.,?,12.7%
